Screening results (PubChem)
Cycloheximide cs: affects cycloheximide protein synthesis inhibition readout, counter-screen; cell reporter, cycloheximide protein synthesis inhibition counterscreen; max response, %; 300,000 tested, 12% active; AID 2314; in the data active = max response mostly above about 13%, no sharp cut-off; inactive = mostly below about 14%; also: read at 38.3 µM for the half of the compounds with a filed dose; 0% is about no effect
Pf growth 48h: P. falciparum growth inhibition at 48 hours (one generation) | P. falciparum luciferase growth in erythrocytes, 48 h | Potency, µM (top dose mostly 28.7 µM), for the others: top-dose activity change, negative = inhibition, most hits filed as inhibitors | 310,000 tested, 5.9% active; also: potency is read from the fitted curve at half-maximal effect; % is scaled to controls: 0 for no effect and ±100 for the full control effect
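Compounds are pin-transferred into medium, infected erythrocytes (2% hematocrit, 0.1% parasitemia final) are added, and plates sit one parasite generation at 37 C in 5% CO2. Detection reagent is then added and luminescence measured.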
Pf growth 96h: inhibits malaria parasite growth, 96 h; P. falciparum luciferase reporter growth, 96 h; Potency, µM (doses to about 28.7 µM), for the others: at the top dose activity change, negative = inhibition, most hits filed as inhibitors; 320,000 tested, 6.9% active; AID 504834; also: potency is read from the fitted curve at half-maximal effect; % is scaled to controls: 0 for no effect and ±100 for the full control effect
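Compounds incubated with erythrocytes infected by luciferase-expressing P. falciparum (2% hematocrit, 0.05% parasitemia final) for 96 hours, 37 C in 5% CO2. Growth inhibition scored as decreased luciferase luminescence.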
Shiga inhibitor: blocks Shiga toxin action in Vero cells. inhibition, % at 38.7 µM. 290,000 tested, 9.2% active. Vero cells, Shiga toxin protein synthesis inhibition reporter; in the data active = inhibition mostly above about 28%, no sharp cut-off; inactive = mostly below about 43%; also: 0% is about no effect
LmPK inh: blocks Leishmania mexicana pyruvate kinase activity. AID 1721. purified LmPK, Kinase-Glo ATP luminescence, 1 h. 290,000 tested, 0.37% active. Potency, µM (top dose mostly 57.5 µM), for inactives: top-dose activity change, negative = inhibition, hits mostly inhibitors. Q27686; also: potency is read from the fitted curve at half-maximal effect; % is scaled to controls: 0 for no effect and ±100 for the full control effect
Target sequence (Q27686 whole entry, looked up): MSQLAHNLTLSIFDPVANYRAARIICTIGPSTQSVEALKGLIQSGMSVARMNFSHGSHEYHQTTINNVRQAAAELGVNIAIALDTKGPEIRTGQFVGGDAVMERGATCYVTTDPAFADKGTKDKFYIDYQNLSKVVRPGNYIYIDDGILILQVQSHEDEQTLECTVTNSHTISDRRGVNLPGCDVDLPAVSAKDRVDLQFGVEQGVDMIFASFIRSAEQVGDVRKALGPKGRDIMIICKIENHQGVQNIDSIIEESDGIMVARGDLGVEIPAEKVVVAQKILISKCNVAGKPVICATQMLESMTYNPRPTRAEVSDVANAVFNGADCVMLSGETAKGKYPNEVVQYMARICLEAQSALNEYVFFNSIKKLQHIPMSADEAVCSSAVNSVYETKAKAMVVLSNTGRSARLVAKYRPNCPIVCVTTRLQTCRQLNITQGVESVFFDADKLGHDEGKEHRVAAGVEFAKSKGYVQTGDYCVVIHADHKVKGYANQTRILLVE
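Screened at intermediate enzyme activity to detect both inhibitors and activators: LmPK at 0.1 nM, with a 0.5 nM enzyme column as activation reference. PEP 0.5 mM, ADP 0.1 mM; ATP detected by luminescence after 1 h.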
Active calls of the source: *; i = inactive; ? = inconclusive; / = no result given; + = active, no number; [ ] = remark or other dose. Rows were chosen to be rich in hits. Some 22% of all compounds tested hit in one or more screens of this group. Unless noted, calls follow the shape of the dose curve; as a rule, active = well fitted inhibition curve with a large enough effect; inconclusive = small, poorly fitted or top-dose-only effect, or another doubt; inactive = no such curve, though single readings can be large or run the other way.

SMILES | Cycloheximide cs | Pf growth 48h | Pf growth 96h | Shiga inhibitor | LmPK inh
O=C(COc1ccc(Cl)cc1)N/N=C/CCc1ccccc1 | 3 | -11% | -2% | 8 | 4%
O=C(Nc1ccc(S(=O)(=O)Nc2ccc(F)cc2)cc1)c1ccc(CN2CCOCC2)cc1 | 1 | ? | 12% | 2 | 4%
CCn1cc(C(=O)Nc2ccccc2C(=O)OC)c(=O)c2ccc(C)nc21 | 51* | i | -26% | 145* | 1%
CN1CCN(c2ccc(NC(=O)c3ccc(Oc4ccccc4)cc3)cc2)CC1 | 10 | ? | ? | 31* | 10%
N#CCCn1cc(C(=O)N2CCCCC2)c(-c2cccc([N+](=O)[O-])c2)n1 | -4 | -4% | -29% | -8 | -3%
COc1cccc(C(=O)NC(=S)Nc2ccc(N3CCCC3)cc2)c1 | 13 | ? | 41% | -2 | 4%
COCCn1cnc2c1c(=O)n(CC(=O)NC(=O)NC(C)(C)C)c(=O)n2Cc1ccccc1 | -3 | ? | 0.26µM* | -3 | 6%
COc1ccccc1CNC(=O)c1cc(-c2ccccc2C)n(CC2CC(c3cccc([N+](=O)[O-])c3)=NO2)n1 (stereo not drawn) | / | 5.2µM* | ? | / | /
O=C(Cn1ncc(Cl)c(Cl)c1=O)N1CCN(S(=O)(=O)c2ccc3ccccc3c2)CC1 | -10 | -14% | ? | -36 | -1%
CN1CCN(c2ccc(-c3ccnn3C(=O)Nc3ccccc3)cc2)CC1 | 41* | 122% | 132% | 83 | -6%
CN(C)S(=O)(=O)N1CCCC(C(=O)c2ccc(-c3ccccc3)cc2)C1 (stereo not drawn) | 6 | -27% | ? | 3 | 1%
OCCc1ccc(O)c(-n2nc3ccccc3n2)c1 | 22* | 88% | 109% | 59* | 0%
O=C(CSCc1ccco1)c1cccs1 | 39* | / | 154% | 82* | 0%
CN1CCN(c2ccc(NC(=O)Oc3ccccc3)cc2)CC1 | -3 | / | ? | -6 | 0%
Cc1cccc(OCCCC(=O)NCc2ccco2)c1 | -1 | ? | ? | -11 | -4%
O=C(NCc1ccco1)c1cccs1 | 7 | ? | / | -23 | 10%
CCOc1ccc(NC(=O)C23CC4CC(C2)CC(c2ccccc2)(C4)C3)cc1 | 1 | ? | 1.9µM* | -8 | 2%
O=c1c2ccccc2nc(/C=C/c2ccc3c(c2)OCO3)n1-c1ccccc1 | -2 | ? | 10µM* | 9 | 3%
CC(C)OC(=O)c1ccc(NC(=O)c2ccco2)cc1 | 46* | -25% | / | 77* | 0%
COc1ccc(C=O)cc1OS(=O)(=O)c1ccc(NC(C)=O)cc1 | 5 | ? | ? | -9 | 6%
Cc1cc(C)n2nc(SCC(=O)NC3CCCCC3)nc2n1 | 14 | -1% | 13µM* | 7 | 3%
O=C(Nc1cccc2nsnc12)c1ccc(-c2cccc(Cl)c2)o1 | -1 | 19% | 15% | 3 | 1%
Cc1cc(C)cc(Nc2nc3ccc(C)cc3n3cnnc23)c1 | -3 | 18% | 2% | -4 | 20%
O=C(OCC(=O)c1ccc[nH]1)c1ccc(Cl)nc1 | / | 0% | 17% | / | /
COc1ccc(NS(=O)(=O)c2ccc(NC(=O)c3ccc(CN4CCOCC4)cc3)cc2)cc1 | 8 | 15µM* | -9% | -16 | 6%
SMILES | Cycloheximide cs | Pf growth 48h | Pf growth 96h | Shiga inhibitor | LmPK inh
Cc1ccc(OCc2nnnn2-c2ccccc2)cc1 | -1 | 17% | ? | 39 | 5%
Cc1ccc(S(=O)(=O)NNC(=O)c2ccncc2)cc1 | -4 | 13% | ? | -19 | -2%
COc1ccc2nc3cccc(OC)c3nc2c1 | 44* | ? | ? | 63* | -7%
CC12CN3CCN(C1)CC(C)(C3)C2=NN | 21* | ? | ? | 74* | 4%
CCCn1nnnc1SCC(=O)NC1CCCC1 | -2 | 33% | -12% | -1 | -7%
COCC1CCN(C(=O)c2ccc(OC)c(OC3CCN(C(C)C)CC3)c2)CC1 | 16 | 14% | 3.3µM* | 19 | -6%
CCc1ccc(/C=C2/C(=O)NC(=O)N2C(C)=O)cc1 | 37* | 95% | 61% | 24 | 0%
C[C@@H]1CCC2[C@@H](C)[C@@H](O)O[C@@H]3O[C@@]4(C)CC[C@@H]1[C@@]23OO4 (stereo partly drawn) | / | 0.0005µM* | 0.0004µM* | / | /
CN(C)C(=O)c1cc(Cl)ccc1Sc1cc(Cl)ccc1Cl | 8 | / | -23% | -18 | -4%
CN(C(=O)c1ccc(NC(=O)Cc2ccc(NC(=O)C3CCN(C(=O)C4CCCC4)CC3)cc2)cc1)C1CC1 | / | ? | 2.1µM* | / | /
COc1cc(OC)c(NC(=O)c2sc3ncn(CC(=O)N4CCOCC4)c(=O)c3c2C)cc1Cl | -10 | ? | ? | -2 | -11%
Cc1cccc(C)c1NC(=S)N(c1ccccc1)C(C)C | -8 | 1% | -20% | -16 | 2%
CCOC(=O)c1ccc(NC(=O)CSCc2ccco2)cc1 | 13* | ? | ? | 32* | 5%
O=S(=O)(c1ccc(Br)cc1)N1CCCN(Cc2ccccc2F)CC1 | -4 | 40% | 6.6µM* | -12 | 1%
O=c1c2ccccc2nc(/C=C/c2ccc3c(c2)OCO3)n1CCCO | 24* | 13% | 31% | 47 | -3%
COc1cccc(CNC(=O)CSc2nc(=O)n(Cc3ccncc3)c3c2CCC3)c1 | / | 10µM* | ? | / | /
COC(=O)c1ccccc1OC(=O)c1cc2ccccc2oc1=O | 29* | 1% | 35% | 52* | -8%
C=C1C(=O)[C@]23[C@H](O)[C@H]1CC[C@H]2[C@@]12COC3(O)[C@H](O)[C@@H]1C(C)(C)CC[C@@H]2O | -5 | / | / | -15 | /
Cc1ccsc1C(=O)OCC(=O)c1ccc[nH]1 | / | 468% | 326% | / | /
COc1ccc(NC(=O)c2ccc(COCC(F)(F)C(F)F)cc2)cc1 | 53* | 20% | ? | + | 3%
C/C(=N\NC(=O)c1ccc(N(C)C)cc1)c1ccc(C)cc1C | 21 | 11% | -16% | 24* | -3%
CNC(=O)COc1ccc(Nc2nnc(-c3ccc(C)c(S(N)(=O)=O)c3)c3ccccc23)cc1 | -1 | ? | -9% | -5 | 2%
O=C(Nc1cccnc1Cl)C1=NN(c2ccccc2)C(=O)CC1 | -1 | ? | ? | -3 | -4%
COc1ccc(C(=O)N2CCCC(O)C2)cc1OC1CCN(C(C)C)CC1 (stereo not drawn) | -2 | 2% | -19% | -18 | -6%
COCCNC(=O)c1cc(-c2ccc(-c3ccccc3)cc2)nc2ccccc12 | 1 | 21% | -5% | -14 | -7%
N#CCC(=O)Nc1ccc(C(=O)NCC(c2ccco2)N2CCCCC2)cc1 (stereo not drawn) | -3 | ? | ? | -5 | 6%
C/C(=N\NC(=O)c1ccc(N(C)C)cc1)c1ccc(C)c(C)c1 | 17 | 15% | ? | 13 | 4%
